# This excerpt belongs to a sample that is enriched for hits.
# Shiga inhibitor: inhibitors of Shiga toxin in Vero cells; inhibition, % at 38.7 µM; actives 9.2% (n = 290,000); Vero cells, Shiga toxin protein synthesis inhibition reporter; AID 2315; in the data active means inhibition mostly above about 28%, no sharp cut-off; inactive means mostly below about 43%
# VACV mCherry inh: inhibitors of vaccinia virus infection (mCherry reporter signal). Vaccinia virus mCherry reporter infection, fluorescence. actives 0.63% (n = 310,000). AID 720579. Potency, µM (top dose mostly 36.5 µM), actives largely listed as inhibitors; calls by dose curve; tested in A549 cells; further: nearly all actives have a fitted effect of over 35% in size
# VACV Venus inh: vaccinia inhibition (Venus reporter); Vaccinia virus Venus reporter expression, fluorescence; Potency, µM (titrated, usually from 36.5 µM), hits mostly inhibitors; actives 0.46% (n = 330,000); calls by dose curve; tested in A549 cells; further: nearly all actives have a fitted effect of over 30% in size
# LASV entry inh: inhibitors of Lassa virus binding or cell entry; Lassa virus pseudotype entry inhibition, cell reporter; Potency, µM (highest dose often 37.9 µM), most hits filed as inhibitors; actives 1.2% (n = 300,000); AID 540256; calls by dose curve; tested in HEK293 cells; further: nearly all actives have a fitted effect of over 50% in size
# MARV entry inh: inhibitors of Marburg virus binding or cell entry; Marburg virus pseudotyped entry inhibition, cell reporter; Potency, µM (top dose mostly 37.8 µM), actives largely listed as inhibitors; actives 1.8% (n = 300,000); AID 540276; calls by dose curve; tested in HEK293 cells
# Cycloheximide cs: affects cycloheximide protein synthesis inhibition readout, counter-screen | cell reporter, cycloheximide protein synthesis inhibition counterscreen | max response, % | actives 12% (n = 300,000) | AID 2314; in the data active means max response mostly above about 13%, no sharp cut-off; inactive means mostly below about 14%; further: read at 38.3 µM for the half of the compounds with a filed dose
# Hits are given with their value; n = inactive; u = inconclusive; x = not tested or not shown; + = active, no number; [ ] = dose if it differs, or a comment.
SMILES,Shiga inhibitor,VACV mCherry inh,VACV Venus inh,LASV entry inh,MARV entry inh,Cycloheximide cs
O=C1c2cccc3c(N4CCCCC4)ccc(c23)C(=O)N1c1ccccc1O,n,x,x,x,x,n
CCN1CCN(C(=O)CSc2nc3c(c(=O)n(C)c(=O)n3C)n2C)CC1,n,n,n,n,n,n
COC(=O)CCc1sc(Nc2ccc(OC)cc2)nc1-c1ccc(OC)cc1,x,n,n,u,n,x
CCCCc1ccc(NC(=S)N2CCN(c3ncccn3)CC2)cc1,n,n,n,u,n,n
COc1ccc(/C=C/C(=O)c2ccc(NC3=NCCCS3)cc2)cc1OC,n,n,u,n,u,n
O=C(COc1ccc(Cl)cc1Cl)NNC(=S)NCc1ccco1,n,x,x,x,x,17
O=C(Cc1ccccc1)NCc1ccccn1,n,x,x,x,x,n
CCOC(=O)Cc1csc(NC(=O)c2sc3nc4ccc(CC)cc4cc3c2N)n1,81,n,n,n,u,24
COc1ccc(-c2csc(NC(=O)c3c(OC)cccc3OC)n2)cc1,n,u,n,n,n,n
COc1ccccc1CN1CC(C(=O)NCc2c(F)ccc(C)c2F)CCC1=O (configuration not stated),82,x,x,x,x,47
O=C(Cc1cccs1)Nc1ccccc1C(=O)O,n,x,n,n,n,20.9
O=C(CSc1nc2ccc(Nc3nc(N4CCOCC4)nc(N4CCOCC4)n3)cc2s1)Nc1ccccc1Cl,n,n,n,u,u,n
COc1cc(Br)c(C2CC(=O)Nc3cc(OC)c(OC)cc32)cc1OC (configuration not stated),n,x,x,x,x,n
CC(=O)c1ccc(NC(=O)c2cnn3ccccc23)cc1,55.3,n,n,x,x,43.9
CCCc1nn2c(=O)cc(COC(=O)c3cccc(NC(=O)c4cccs4)c3)nc2s1,x,n,n,n,x,x
CC(C)(C)c1ccc(-c2nc(SCC(=O)Nc3ccccc3F)n3[nH]c(=O)cc3n2)cc1,x,n,n,n,x,x
COCCC(=O)N1CCC(Oc2ccc(C(=O)NCCCC3CCCC3)cc2)CC1,n,n,n,n,n,13
Fc1cccc(NC(=S)NNc2ccccc2)c1,45,x,x,x,x,34
CCc1ccc(CNC(=O)C2CCN(S(=O)(=O)N3CC(C)CC(C)C3)CC2)cc1 (configuration not stated),n,x,x,x,x,n
COc1ccc(C2NC(=O)CS2)cc1OC (configuration not stated),n,n,n,n,n,n
O=C(NCc1ccccn1)Nc1ccc(F)cc1F,n,x,x,x,x,n
O=[N+]([O-])c1cccc(-n2nncc2-c2ccccc2)c1,n,n,n,n,n,n
O=C(NCCn1cc(SCc2ccc(F)cc2)c2ccccc21)c1cccs1,x,n,n,n,n,x
O=C1NN=C(c2ccccc2)CC1c1c[nH]c2ccccc12 (configuration not stated),n,n,n,x,x,24
O=C(Cn1cnc2ccccc2c1=O)N1CCc2ccccc2C1,n,n,n,n,n,17
SMILES,Shiga inhibitor,VACV mCherry inh,VACV Venus inh,LASV entry inh,MARV entry inh,Cycloheximide cs
N#Cc1c(-n2ncnc2-c2ccc(Br)cc2)sc2c1CCCCC2,x,n,n,n,x,x
O=C(NCc1ccccc1)c1cccc(COc2ccc3c(c2)CCC3)c1,119.5,n,n,u,u,103.9
NC(=O)COc1ccc(NC(=O)OCc2ccccc2)cc1,36,x,n,n,n,24
COc1ccc(CSc2nnc3[nH]c(=O)cc(N)n23)cc1,n,n,n,n,n,n
C=CCNc1ncnc2c1cnn2-c1cccc(C)c1,+,n,n,x,n,34
CCCN1CCN(C(=O)c2cc3c(s2)-c2ccccc2OC3)CC1,32,x,x,x,x,26
CCC(C)c1ccccc1N=Cc1ccc2c(c1)OCO2 (configuration not stated),n,n,n,n,n,n
CCOC(=O)c1cc2cc(OC)ccc2nc1C,88,n,n,n,n,16
Cc1ccc([N+](=O)[O-])cc1S(=O)(=O)Nc1cccc(S(=O)(=O)Nc2ccccc2C(=O)O)c1,x,n,n,n,n,x
O=C(NCc1ccco1)c1ccc(COc2cc(Cl)ccc2Cl)cc1,69,n,u,n,n,24
CCCOc1cccc(C(=O)Nc2cccnc2)c1,n,14µM,n,n,n,n
NC(=O)Cc1ccc(C(=O)c2ccc(Cl)cc2)s1,57,n,n,u,u,n
CC(=O)Nc1ccc(/C=N/N2C(C)CCCC2C)cc1 (configuration not stated),n,n,n,n,n,15.9
COc1ccc(-c2csc(NC(=O)c3ccco3)n2)cc1,50,n[1.46 µM],n,u,n,55
Cc1ccc(-c2cc(NC(=O)c3ccccc3)on2)cc1,94,n,n,n,n,23
CCCc1nc2oc3c(NCCN(C)C)ncnc3c2c2c1CCCC2,n,x,x,16.4µM,u,n
CC(C)(C)Cc1nnc(NC(=O)c2ccco2)s1,42,x,x,x,x,32
CCOc1ccc(-c2nc(SCC(=O)NCCCOC)c(-c3ccccc3)[nH]2)cc1,x,n,n,u,u,x
CCn1cc(C(=O)N2CCN(c3ccc(F)cc3)CC2)c(=O)c2cc(S(=O)(=O)N3CCOCC3)ccc21,x,n,n,n,n,x
COc1ccc(C2CC(c3cccs3)=NN2C(=O)CCC(=O)O)cc1 (configuration not stated),x,x,x,x,x,n
COc1ccc(C(=O)NCCn2ccc3ccccc32)cc1,n,x,u,u,u,13.4
COC(C(=O)Nc1ccnn1C1CCN(C(=O)c2ccc(C=O)cc2)CC1)c1ccccc1 (configuration not stated),n,n,n,u,n,n
COc1ccc(/C(C)=N/Nc2nc3ccccc3n3cnnc23)cc1OC,40,n,n,n,n,19
